Assay outcomes deposited in PubChem BioAssay by several laboratories.
tim10-1 inh – tim10-1 yeast growth inhibition; S. cerevisiae tim10-1 ts strain growth, BacTiter-Glo, 24 h; AID 463190; 330,000 tested, 2.2% active; inhibition, % at 20 µM;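 active means inhibition of at least 40%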;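 further: mutant grown at 25 °C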
NALP3 yeast inh – NALP3 inhibition in yeast; AID 2825; inhibition, % at 10 µM; 330,000 tested, 0.39% active; Yeast reconstituted NLRP3/ASC/caspase-1, beta-gal luminescence, 24 h;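 active means inhibition of 50% or more; inactive means inhibition below 50%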
tim23-1 inh – inhibits growth of tim23-1 mutant yeast | inhibition, % at 20 µM | AID 463212 | S. cerevisiae tim23-1 growth, BacTiter-Glo luminescence, 24 h | 330,000 tested, 1.3% active;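 active means growth inhibition of the mutant yeast at or above 50%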;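 further: temperature-sensitive mutant grown at 25 °C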
TIM10 inh – growth inhibitors of TIM10 yeast strain; 330,000 tested, 1.4% active; AID 463195; S. cerevisiae TIM10 strain growth, BacTiter-Glo luminescence, 24 h; inhibition, % at 10 µM;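 active means inhibition of 40% or more at the single tested concentration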;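 further: wild-type TIM10 isogenic control strain grown at permissive 25 °C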
PfHsp90 set2 – growth inhibition of yeast expressing Plasmodium Hsp90; S. cerevisiae expressing PfHsp90, BacTiter-Glo ATP, 48 h; yeast lacking PDR1 and PDR3 efflux regulators; inhibition, % at 9.4 µM; 310,000 tested, 0.32% active;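 active means every replicate shows inhibition above about 80%, whatever the replicate mean, limit read from the data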
NALP3 yeast conf – NALP3 inhibition confirmation in yeast; shares compounds with NALP3 yeast inh; yeast expressing human NALP3, luminescence; inhibition, % at 10 µM; 1,300 tested, 81% active; AID 435006; in the data active means inhibition above about 48%
Casp1 ASC ctr – counter-screen for NALP3 inhibitors: yeast caspase-1-ASC; 1,000 tested, 66% active; AID 488784; inhibition, % at 10 µM; shares compounds with NALP3 yeast inh; yeast expressing Caspase-1-ASC, luminescence counter screen
NALP3 retest – yeast NALP3 inhibition, confirmed on retest; yeast expressing human NALP3, luminescence read-out; shares compounds with NALP3 yeast inh; AID 488794; 1,000 tested, 53% active; inhibition, % at 10 µM
Hits are given with their value; n = inactive; x = no result shown; ! = a repeat was not active. Rows were chosen to be rich in hits. Some 3.7% of all compounds tested hit in one or more screens of this group. Unless noted, no stated cut-off is given here; in the data, active means inhibition above about 50%; inactive means the rest.

SMILES	tim10-1 inh	NALP3 yeast inh	tim23-1 inh	TIM10 inh	PfHsp90 set2	NALP3 yeast conf	Casp1 ASC ctr	NALP3 retest
COc1ccc(N2CCN(CCNC(=O)c3c(C)cc(=O)oc3C)CC2)cc1	n	67	n	n	n	80	86	91
CN(CC(=O)Nc1ccc(Cl)c(C(F)(F)F)c1)C(=O)C1CC(=O)N(CCc2ccccc2)C1 (stereo not given)	n	n	n	n	x	x	x	x
CCOc1ccc(S(=O)(=O)Nc2ccc(Cl)cn2)c(C)c1C	n	60	n	n	n	77	64	n
Cc1[nH]c2ccccc2c1C(=O)/C=C/c1ccccc1Cl	n	61	n	n	n	n	x	x
Nc1nonc1-n1nnc(C(=O)N/N=C/c2ccc(OCc3cccc(Cl)c3)cc2)c1CN1CCCCC1	n	n	n	n	n	x	x	x
COc1cc(CNCCc2ccccc2)cc(Br)c1OCC(=O)Nc1ccccc1C	n	54	n	n	n	n	n	n
CCCCCCc1cc2cc(S(=O)(=O)c3ccc(Cl)cc3)c(=O)oc2cc1O	n	n	n	n	102.3	x	x	x
CCN1C/C(=C\c2cccc([N+](=O)[O-])c2)C(=O)/C(=C/c2cccc([N+](=O)[O-])c2)C1	x	x	x	x	95.1	x	x	x
O=C(NCC(c1cccs1)N1CCOCC1)c1ccc(OCc2ccccc2)cc1 (stereo not given)	n	n	n	n	n	x	x	x
CCOC(=O)c1sc(NC(=S)NC(=O)C2CCCC2)cc1C	n	n	n	n	n	x	x	x
Cc1nc(N2CCN(C(=O)c3ccco3)CC2)c2oc3ccccc3c2n1	n	n	n	n	n	x	x	x
O=C(NC1CC1)c1cc2c(s1)-c1ccccc1OC2	n	60	n	n	n	74	57	n
COc1ccc(C(=O)N/N=C/c2sc3ccccc3c2O)cc1	x	x	x	x	100.2	x	x	x
Cc1ccc(S(=O)(=O)NC(Cc2ccccc2)C(=O)NN)cc1 (stereo not given)	n	n	n	n	n	x	x	x
Cc1ccc(NC(=O)C2CSC3(C)CCC(=O)N23)cc1S(=O)(=O)N1CCCCCC1 (stereo not given)	n	n	n	n	n	x	x	x
Cc1c(NS(=O)(=O)c2cccc(C(=O)OCC(=O)c3ccc(Cl)cc3)c2)c(=O)n(-c2ccccc2)n1C	x	x	x	x	n	x	x	x
COc1cc(C=O)c(Br)cc1OCC(=O)NCCc1ccccc1	n	n	n	n	n	n	x	x
CSc1ccccc1OCc1cc(C(=O)N2CCN(C)C(c3ccccc3)C2)no1 (stereo not given)	n	n	n	n	135.3	x	x	x
CCC(=O)Nc1nnc(CCc2ccccc2)s1	n	n	n	n	n	x	x	x
COc1ccc([N+](=O)[O-])cc1NS(=O)(=O)c1ccc(C)cc1	n	n	n	n	n	x	x	x
COC(=O)[C@@]1(C)[C@H]2C(=O)N(Cc3ccccc3)C(=O)[C@H]2[C@H]2CN=C(SCc3ccc(C#N)cc3)N21	n	x	n	n	n	x	x	x
Cn1cnc(C(=O)N2CCc3ccccc3C2)c1C(=O)N1CCc2ccccc2C1	n	n	n	n	n	x	x	x
O=C(Nc1nnc(CCc2ccccc2)s1)c1ccccc1	n	51	n	n	n	70	n	n
Cc1ccccc1CN(C)C(=O)c1ccc2ccccc2n1	n	n	n	n	n	x	x	x
CCCn1c(N)c(C(=O)COC(=O)CNC(=O)c2ccc(C)c(C)c2)c(=O)n(C)c1=O	n	n	n	n	n	x	x	x
SMILES	tim10-1 inh	NALP3 yeast inh	tim23-1 inh	TIM10 inh	PfHsp90 set2	NALP3 yeast conf	Casp1 ASC ctr	NALP3 retest
CC(=O)OC1CCC2(C)C(CCC3C2CC(=O)C2(C)C3CC(C3CCCC3=O)C2C(C)=O)C1 (stereo not given)	x	x	x	x	n	x	x	x
Cc1cc(C)nc(-n2nc(C)cc2NC(=O)c2cccc(S(=O)(=O)N(C)C)c2)n1	n	n	n	n	x	x	x	x
CCOc1ccc2c(c1)C(c1ccc(C)cc1)=NNC(c1ccc(OC)cc1)=N2	n	n	n	n	n	x	x	x
Cc1cc(C)c(C)c(S(=O)(=O)NC2CCCCC2)c1C	n	53	n	n	n	n	n	n
CCCCOc1ccc2c(c1)C(=O)c1cc(O)ccc1-2	n	61	n	n	n	70	66	62
OC[C@@H]1[C@@H](c2ccc(Cl)cc2)C(c2cccc(Cl)c2)=NN1c1ccccc1	n	x	n	n	n	x	x	x
FC(F)(F)c1nnc2sc(-c3ccccn3)nn12	n	n	n	n	n	x	x	x
CN(C)c1ncc(CN2CCC(CO)(CCCc3ccccc3)CC2)s1	n	70	n	n	n	n	x	x
Cc1cccc(NC(=O)CNC(=O)CSc2nc(N)cc(N)n2)c1C	n	n	n	n	n	x	x	x
CCOC(=O)c1ccc2nc3c(cc2c1)CCS3	n	56	n	n	n	66	66	n
Cc1ccccc1C(=O)Nc1nnc(-c2ccco2)s1	n	62	n	n	n	49	n	n
Cc1ccc2nc(NC(=O)Cc3cccs3)sc2c1	n	52	n	n	n	63	51	53
COC(=O)CSc1nc2cc3c(cc2cc1C)OCCO3	n	69	n	n	n	73	80	71
OC(CN1C2=NCCN2c2ccccc21)c1ccc2c(c1)OCO2 (stereo not given)	n	57	n	n	n	82	n	n
COc1ccc2oc(=Nc3cccc(F)c3)c(C(N)=O)cc2c1	n	50	n	n	n	62	63	n
COc1cccc(CN(C)C(=O)COc2cccc3c2OC(C)(C)C3)c1OC	x	x	x	x	n	x	x	x
COc1ccccc1C(=O)Nc1nnc(-c2ccco2)s1	n	56	n	n	n	57	68	55
Cc1ccc(C(=O)O)cc1S(=O)(=O)Nc1ccccc1C(=O)NC1CC1	n	n	n	n	x	x	x	x
COc1ccc(CNC(=O)CNS(=O)(=O)c2cccc(C#N)c2)cc1OC	x	x	x	x	n	x	x	x
N#C/C(=N\Nc1ccc(Cl)cc1)C(N)=S	n	75	n	n	n	90	x	x
CCCSc1nsc(NC(=O)Nc2ccc(F)cc2F)n1	n	51	n	n	n	51	n	n
CN1CCc2cccc3c2[C@H]1Cc1ccc(O)c(O)c1-3	n	52!	n	n	n	59	n	n
CCCCCC(=O)Nc1ccc(-c2csc(C)n2)cc1	n	n	n	n	n	x	x	x
CC1CCc2nc3sc4c(c3c(N)c2C1)CCCC4 (stereo not given)	n	59	n	n	n	n	x	x
CC(=O)N(/N=C1\Sc2ccccc2C1=O)c1cccc(C)c1	n	54	n	n	x	64	n	n
COc1ccc(NC(=O)CN(C)C(=O)C(C)Oc2ccc(Br)cc2)cc1 (stereo not given)	n	n	n	n	n	x	x	x
Cn1c(-c2ccccc2)cc2c3no[n+]([O-])c3ccc21	n	53	n	n	n	61	63	59
Cc1csc2c(N3CCN(S(=O)(=O)c4ccc(Cl)cc4)CC3)ncnc12	n	68	n	n	n	55	n	n
